Measurements published in PubChem BioAssay AID2023 (NMMLSC, 2009).
The whole screen tested about 320,000 compounds, of which about 1,100 (0.34%) were called active.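 The calls were made as follows: active = GFP response vs DMSO above a set limit, about the screen mean plus 3 SD (cut at about 150% in these data); inconclusive = under 70 cell events counted for the yeast strain; inactive = the rest.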 Only a selection was taken, and actives are over-represented in it overall.

Assay: TOR pathway LAP4-GFP level changes – S. cerevisiae, multiplex flow cytometry, MLPCN library, primary screen (AID 2023)
Details: 3 h, at 10 µM, active compounds read high, median GFP as percent of DMSO wells
In the case of `CCCc1[nH]nc2c1C(c1ccc(OC(=O)c3ccco3)cc1)C(C#N)=C(N)O2` (stereo unspecified), the GFP response vs DMSO is reported as 93.3% (inactive).
With `COc1ccc([C@H]2CC(=O)C=C(/C=C/c3ccccc3)C2)cc1` the GFP response vs DMSO was 115% (inactive).
In the case of `Cc1ccc(C(=O)NNC(=O)C(C)Oc2ccc3ccccc3c2)o1` (stereo unspecified), the GFP response vs DMSO is reported as 104% (inactive).
With `COc1ccc(C)cc1NC(=O)CSc1cccc[n+]1[O-]` the GFP response vs DMSO was 99.3% (inactive).
For `COc1ccc(NC(=O)/C(Cl)=C(/Cl)S(=O)Cc2ccc(C)cc2)cn1` (stereo unspecified), the GFP response vs DMSO was 201% (active).
In the case of `COc1cccc(C(=O)Nc2nc3ccc(S(C)(=O)=O)cc3s2)c1`, the GFP response vs DMSO is reported as 103% (inactive).
With `Cc1cc(O)c(C(=O)/C=C/c2c(F)c(F)c(F)c(F)c2F)c(=O)o1` the GFP response vs DMSO was 152% (active).
For `Cc1ccc(Oc2nc(-c3ccccn3)nc3ccccc23)cc1`, the GFP response vs DMSO was 151% (active).
With `CCS(=O)(=O)c1cc([N+](=O)[O-])c(Sc2ccccc2N)s1` the GFP response vs DMSO was 100% (inactive).
For `O=C(NCCS(=O)(=O)c1ccc(Br)cc1)c1ccccc1Cl`, the GFP response vs DMSO was 102% (inactive).
In the case of `COc1ccc(Nc2ccc([N+](=O)[O-])cn2)cn1`, the GFP response vs DMSO is reported as 89.6% (inactive).
With `COc1ccccc1N(CCOc1ccccc1)S(=O)(=O)c1ccccc1` the GFP response vs DMSO was 103% (inactive).
For `CC(=O)Nc1ccc(NC(=O)COC(=O)C2CCC(C(C)(C)C)CC2)cc1` (stereo unspecified), the GFP response vs DMSO was 107% (inactive).
In the case of `Cc1ccc(C(=O)Nc2ccn(C)n2)cc1`, the GFP response vs DMSO is reported as 101% (inactive).
With `O=C(Nc1ccc(Br)cn1)c1ccc([N+](=O)[O-])o1` the GFP response vs DMSO was 105% (inactive).
For `C[C@@H](CN1CCC[C@H]1CN1C(N)=NC[C@@H]1Cc1ccccc1)N1C[C@@H](Cc2ccccc2)N(CCCC2CCCC2)C1=N`, the GFP response vs DMSO was 96.6% (inactive).
With `CC1(C)CC(=O)CC2(C1)NCC(c1ccccc1Cl)c1c2[nH]c2ccccc12` (stereo unspecified) the GFP response vs DMSO was 107% (inactive).
For `Oc1ccc2ccccc2c1N=Nc1nccs1`, the GFP response vs DMSO was 165% (active).
In the case of `CC(C)[C@@H]1COC(c2cccc(C3=N[C@H](C(C)C)CO3)c2)=N1`, the GFP response vs DMSO is reported as 163% (active).
For `CCOC(=O)N1CCN(C(=O)c2cn(C)c3ccc(S(=O)(=O)N(CC)CC)cc3c2=O)CC1`, the GFP response vs DMSO was 102% (inactive).
With `COc1ccc(CN2CN(C3CCCC3)CSC2=S)cc1` the GFP response vs DMSO was 98.2% (inactive).
With `CCOC(=O)Cn1c(=O)oc2cc(S(=O)(=O)N(C)Cc3ccco3)ccc21` the GFP response vs DMSO was 107% (inactive).
With `CC(C)=CCC/C(C)=C/C(=O)O` the GFP response vs DMSO was 105% (inactive).
In the case of `CCOC(=O)c1ccccc1NC(=S)N1CCC(C(N)=O)CC1`, the GFP response vs DMSO is reported as 111% (inactive).
In the case of `O=C(/C=C/Sc1ncn[nH]1)c1ccc(Cl)cc1`, the GFP response vs DMSO is reported as 219% (active).
In the case of `Nn1c(Cc2cccc3ccccc23)nnc1SCC(=O)N1CC(=O)Nc2ccccc21`, the GFP response vs DMSO is reported as 99.1% (inactive).
With `NS(=O)(=O)c1ccc(CCNC(=O)CCCn2c(SCC(=O)N3CCCC3)nc3ccsc3c2=O)cc1` the GFP response vs DMSO was 101% (inactive).
In the case of `COc1cccc(/C=N/Nc2ncc(C(F)(F)F)cc2Cl)c1O`, the GFP response vs DMSO is reported as 184% (active).
In the case of `CCn1c(SCCC(C)C)nnc1-c1c[nH]c2ccccc12`, the GFP response vs DMSO is reported as 169% (active).
For `CN(CCO)Cc1csc2ccc(Br)cc12`, the GFP response vs DMSO was 106% (inactive).
With `Cc1cccc(NS(=O)(=O)c2ccc(C(=O)NCC(C)(C)N3CCOCC3)cc2)c1C` the GFP response vs DMSO was 103% (inactive).
With `O=C(O[C@@H]1[C@H](Cc2ccccc2)NS(=O)(=O)[C@H]2C[C@@H]3C=C[C@]12O3)c1ccccc1Br` the GFP response vs DMSO was 97.1% (inactive).
In the case of `O=C(CSc1ncn[nH]1)N/N=C/c1ccc(F)cc1`, the GFP response vs DMSO is reported as 117% (inactive).
For `FC(F)(F)c1cnc(Oc2ccccc2-c2nnc(-c3ccc(Cl)cc3)o2)c(Cl)c1`, the GFP response vs DMSO was 96.3% (inactive).
In the case of `COc1ccccc1N1CCN(S(=O)(=O)c2ccc(Cl)cc2)CC1`, the GFP response vs DMSO is reported as 110% (inactive).
For `CCN(CC)c1ccc(S(=O)(=O)N2CCCCC2)cc1NC(=O)C1=COCCO1`, the GFP response vs DMSO was 99.6% (inactive).
For `O=C(c1cccc(Cl)c1)N1CCN(Cc2ccccc2)CC1`, the GFP response vs DMSO was 101% (inactive).
In the case of `Cc1ccc(-n2cnc3ncnc(-c4ccccc4)c32)cc1`, the GFP response vs DMSO is reported as 102% (inactive).
For `COc1ccc(-n2c(C)cc(C(=O)CN3C(=O)NC4(CCc5ccccc54)C3=O)c2C)cc1` (stereo unspecified), the GFP response vs DMSO was 96.4% (inactive).
In the case of `Oc1cccc(/C=N/Nc2ccc(Cl)nn2)c1O`, the GFP response vs DMSO is reported as 89.6% (inactive).
For `CN/C(=C\[N+](=O)[O-])NCCSCc1csc(CN(C)C)n1`, the GFP response vs DMSO was 95.9% (inactive).
With `Cc1ccc(C2CCN(C(=S)Nc3cccc(Cl)c3)C2)cc1` (stereo unspecified) the GFP response vs DMSO was 158% (active).
In the case of `COc1cccc(CCNC(=O)c2cccc(NC(=O)C3=C(C)OCCS3)c2)c1`, the GFP response vs DMSO is reported as 93.6% (inactive).
For `Cc1cc(C)nc(SCC(=O)c2ccc(Cl)cc2)n1`, the GFP response vs DMSO was 91.3% (inactive).
In the case of `O=C(Nc1cccnc1Cl)c1cc(-c2cccc(Cl)c2)on1`, the GFP response vs DMSO is reported as 98.9% (inactive).
In the case of `O=C(Nc1cccc(Cl)c1Cl)c1ccccc1NC(=O)C1CC=CCC1C(=O)O` (stereo unspecified), the GFP response vs DMSO is reported as 67.7% (inactive).
